Records with an inconclusive call do not appear. Calls of active or inactive are those of the source. How the source made its calls, unless noted: active means hit-call score of the fitted dose curve at least 0.9, where 1 is the maximum; inactive means score below 0.9.
Experiments:
[1] = BSK_LPS_PGE2: BioMAP Diversity Plus: LPS Assay for Prostaglandin E2 (PGE2) Biomarker Activity (AID 2283082); settings: primary human HUVEC with PBMC; actives raise or lower the signal;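 on AC50: secreted prostaglandin E2 measured by ELISA in LPS-stimulated co-culture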
Summary of the method: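 Endpoint derived from bidirectional curve fitting versus DMSO of ELISA-measured PGE2 in LPS-stimulated human primary vascular co-culture (HUVEC with PBMC) harvested at 24 h.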

[2] = read-out: Macrophage colony-stimulating factor (MCSF), CSF1 (gene 1435); experiment: BSK_LPS_MCSF: BioMAP Diversity Plus: LPS Assay for Macrophage colony-stimulating factor (MCSF) Biomarker Activity (AID 2283083); settings: primary human HUVEC with PBMC; actives raise or lower the signal
Summary of the method: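 Bidirectional fit versus DMSO of ELISA-measured M-CSF in co-cultured human umbilical vein endothelial cells and PBMC, sampled 24 h after dosing.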

[3] = read-out: Tissue Factor, F3 (gene 2152); experiment: BSK_LPS_TissueFactor: BioMAP Diversity Plus: LPS Assay for Tissue Factor Biomarker Activity (AID 2283084); settings: primary human HUVEC with PBMC; actives raise or lower the signal
Summary of the method: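 Read-out: CD142 ELISA, 24 h. System: LPS-driven human endothelial/PBMC co-culture. Analysis: up- or down-signal fitted against DMSO.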

[4] = read-out: Tumor necrosis factor (Homo sapiens) (UniProt P01375); experiment: BSK_LPS_TNFa: BioMAP Diversity Plus: LPS Assay for Tumour Necrosis Factor alpha (TNFa) Biomarker Activity (AID 2283085); settings: primary human HUVEC with PBMC; actives raise or lower the signal
Summary of the method: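 Primary human vascular co-culture of HUVEC and PBMC; TNFa ELISA 24 h after treatment, analysed as increase or decrease relative to DMSO control.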

[5] = read-out: Vascular cell adhesion molecule 1 (VCAM1), VCAM1 (gene 7412); experiment: BSK_LPS_VCAM1: BioMAP Diversity Plus: LPS Assay for Vascular cell adhesion molecule 1 (VCAM1) Biomarker Activity (AID 2283086); settings: primary human HUVEC with PBMC; actives raise or lower the signal
Summary of the method: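 Primary human vascular co-culture (umbilical vein endothelium plus PBMC) stimulated with LPS received chemical; 24 h later VCAM-1 was read by ELISA. Overt cytotoxicity was assessed by sulforhodamine B staining of parallel cultures at the same time point.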

[6] = read-out: CD40, CD40 (gene 958); experiment: BSK_SAg_CD40: BioMAP Diversity Plus: SAg Assay for CD40 Biomarker Activity (AID 2283088); settings: primary human HUVEC with PBMC; actives raise or lower the signal
Summary of the method: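 Endpoint derived by fitting increases or decreases versus DMSO controls. CD40 is detected by fluorescence ELISA in a human vascular co-culture of endothelium and PBMC at 24 h.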

[7] = read-out: CD69, CD69 (gene 969); experiment: BSK_SAg_CD69: BioMAP Diversity Plus: SAg Assay for CD69 Biomarker Activity (AID 2283089); settings: primary human HUVEC with PBMC; actives raise or lower the signal;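 on AC50: cell surface CD69 protein quantified by ELISA with fluorescence detection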
Summary of the method: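 Values derive from bidirectional fitting relative to DMSO vehicle. Cells: umbilical vein endothelium plus peripheral blood mononuclear cells, treated 24 h before fluorescent ELISA for CD69.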

[8] = read-out: Monocyte Chemoattractant Protein-1 (MCP1), CCL2 (gene 6347); experiment: BSK_SAg_MCP1: BioMAP Diversity Plus: SAg Assay for Monocyte Chemoattractant Protein-1 (MCP1) Biomarker Activity (AID 2283090); settings: primary human HUVEC with PBMC; actives raise or lower the signal
Summary of the method: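 MCP-1 levels in the endothelial–PBMC SAg co-culture were quantified by ELISA at 24 h post-dosing; both increases and decreases versus DMSO scored. Cytotoxicity monitored by SRB total protein in parallel cultures.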

[9] = read-out: E-selectin (Homo sapiens) (UniProt P16581); experiment: BSK_SAg_Eselectin: BioMAP Diversity Plus: SAg Assay for Eselectin Biomarker Activity (AID 2283091); settings: primary human HUVEC with PBMC; actives raise or lower the signal
Summary of the method: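 Endpoint values derive from bidirectional fitting relative to DMSO, using ELISA-measured E-selectin in a human vascular co-culture (umbilical vein endothelium plus PBMC) sampled 24 h after dosing.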

[10] = BSK_SAg_PBMCCytotoxicity: PBMC Cytotoxicity Assessment in the BioMAP Diversity Plus: SAg Assay (AID 2283093); settings: primary human HUVEC with PBMC;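 further: PBMC viability measured as Alamar Blue reduction fluorescence at 546/580 nm; fitted both ways against DMSO so a hit may be loss or gain of signal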;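 on AC50: PBMC superantigen activated with SEB plus TSST-1 one hour after compound addition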
Summary of the method: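 Compound added to 75,000 PBMC/well for 1 h; SEB and TSST-1 then added at 20 ng/mL final each; 90 h incubation; Alamar Blue 6 h; read 546/580 nm ex/em. Activity fitted bidirectionally relative to DMSO baseline.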

[11] = read-out: Interleukin-8 (IL8), CXCL8 (gene 3576); experiment: BSK_SAg_IL8: BioMAP Diversity Plus: SAg Assay for Interleukin-8 (IL8) Biomarker Activity (AID 2283094); settings: primary human HUVEC with PBMC; actives raise or lower the signal
Summary of the method: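 In this co-culture of human umbilical vein endothelium with peripheral blood mononuclear cells, IL-8 is assayed by ELISA at 24 h. DMSO serves as baseline for bidirectional curve fitting.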

[12] = BSK_SAg_Proliferation: Cell Proliferation Assessment in the BioMAP Diversity Plus: SAg Assay (AID 2283095); settings: primary human HUVEC with PBMC;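 further: relative cell number as total protein by SRB absorbance in sub-confluent culture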
Summary of the method: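 Readout is SRB-stained protein (560 nm) in a primary human HUVEC and PBMC co-culture; sub-confluent cultures are read at 96 h. Activity is fitted bidirectionally using DMSO as baseline.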

[13] = BSK_SAg_SRB: Viability Assessment in the BioMAP Diversity Plus: SAg Assay (AID 2283096); settings: primary human HUVEC with PBMC;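 further: cells read one day after compound addition; hits may be either gain or loss of signal compared with DMSO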
Summary of the method: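 Total protein by sulforhodamine B staining, 24 h after dosing, in HUVEC–PBMC co-culture; DMSO-referenced bidirectional fitting.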

[14] = read-out: Monokine induced gamma interferon (MIG), CXCL9 (gene 4283); experiment: BSK_SAg_MIG: BioMAP Diversity Plus: SAg Assay for Monokine induced gamma interferon (MIG) Biomarker Activity (AID 2283092); settings: primary human HUVEC with PBMC; actives raise or lower the signal
Summary of the method: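 Values reflect bidirectional fitting of ELISA-measured MIG against DMSO vehicle, taken 24 h after dosing of a co-culture of human umbilical vein endothelial cells and peripheral blood mononuclear cells.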

[15] = target: human CYP2B6, CYP2B6 (gene 1555) (UniProt P20813); experiment: NVS_ADME_hCYP2B6: NovaScreen (NVS) CYP450-related Enzyme Activity (ADME) Assay for human CYP2B6 (AID 2283101; active means hit-call score of the fitted dose curve at least 0.9, where 1 is the maximum)
Chain of human CYP2B6, CYP2B6 (gene 1555) (P20813 whole entry, looked up): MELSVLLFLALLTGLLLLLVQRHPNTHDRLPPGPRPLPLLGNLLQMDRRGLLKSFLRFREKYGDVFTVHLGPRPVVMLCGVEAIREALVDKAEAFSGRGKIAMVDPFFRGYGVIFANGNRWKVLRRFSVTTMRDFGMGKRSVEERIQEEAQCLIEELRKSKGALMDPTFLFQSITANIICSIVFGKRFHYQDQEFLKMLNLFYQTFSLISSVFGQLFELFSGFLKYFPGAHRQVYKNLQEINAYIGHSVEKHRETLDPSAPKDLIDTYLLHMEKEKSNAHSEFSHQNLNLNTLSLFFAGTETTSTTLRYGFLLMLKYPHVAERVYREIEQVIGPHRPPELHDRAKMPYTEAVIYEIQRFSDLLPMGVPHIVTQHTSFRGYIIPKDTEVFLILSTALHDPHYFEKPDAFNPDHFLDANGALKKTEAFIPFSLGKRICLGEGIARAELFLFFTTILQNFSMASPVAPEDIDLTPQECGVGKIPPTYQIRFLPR
Summary of the method: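 Compounds were first screened in duplicate at 10 uM against recombinant enzyme, with the fluorescent product measured after 1 hour. Active compounds were retested over a concentration series. Loss of fluorescence versus acetonitrile control was scored as reduced enzyme activity.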

[16] = target: human CYP1A1, CYP1A1 (gene 1543) (UniProt P04798); experiment: NVS_ADME_hCYP1A1: NovaScreen (NVS) CYP450-related Enzyme Activity (ADME) Assay for human CYP1A1 (AID 2283100; active means hit-call score of the fitted dose curve at least 0.9, where 1 is the maximum)
Chain of human CYP1A1, CYP1A1 (gene 1543) (P04798 whole entry, looked up): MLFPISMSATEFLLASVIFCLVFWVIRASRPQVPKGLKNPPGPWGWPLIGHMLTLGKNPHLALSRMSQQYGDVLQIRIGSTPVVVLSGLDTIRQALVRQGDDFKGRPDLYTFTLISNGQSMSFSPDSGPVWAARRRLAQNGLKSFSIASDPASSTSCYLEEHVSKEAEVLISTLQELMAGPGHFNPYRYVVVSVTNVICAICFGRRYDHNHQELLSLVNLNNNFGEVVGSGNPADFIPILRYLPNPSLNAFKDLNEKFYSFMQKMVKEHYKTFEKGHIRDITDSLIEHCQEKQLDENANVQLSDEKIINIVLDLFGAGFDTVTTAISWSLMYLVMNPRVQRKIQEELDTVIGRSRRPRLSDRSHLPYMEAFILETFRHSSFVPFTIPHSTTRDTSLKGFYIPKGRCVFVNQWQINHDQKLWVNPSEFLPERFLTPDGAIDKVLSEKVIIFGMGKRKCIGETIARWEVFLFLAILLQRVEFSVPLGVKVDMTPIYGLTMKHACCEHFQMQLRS
Summary of the method: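 Inhibition of recombinant CYP1A1 turnover was assessed fluorometrically in a biochemical format 1 h after compound exposure. Testing began at 10 uM in duplicate and progressed to concentration series reaching 20 uM, with on-plate positive and negative controls.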

[17] = target: human CYP1A2, CYP1A2 (gene 1544) (UniProt P05177); experiment: NVS_ADME_hCYP1A2: NovaScreen (NVS) CYP450-related Enzyme Activity (ADME) Assay for human CYP1A2 (AID 2283102; active means hit-call score of the fitted dose curve at least 0.9, where 1 is the maximum)
Chain of human CYP1A2, CYP1A2 (gene 1544) (P05177 whole entry, looked up): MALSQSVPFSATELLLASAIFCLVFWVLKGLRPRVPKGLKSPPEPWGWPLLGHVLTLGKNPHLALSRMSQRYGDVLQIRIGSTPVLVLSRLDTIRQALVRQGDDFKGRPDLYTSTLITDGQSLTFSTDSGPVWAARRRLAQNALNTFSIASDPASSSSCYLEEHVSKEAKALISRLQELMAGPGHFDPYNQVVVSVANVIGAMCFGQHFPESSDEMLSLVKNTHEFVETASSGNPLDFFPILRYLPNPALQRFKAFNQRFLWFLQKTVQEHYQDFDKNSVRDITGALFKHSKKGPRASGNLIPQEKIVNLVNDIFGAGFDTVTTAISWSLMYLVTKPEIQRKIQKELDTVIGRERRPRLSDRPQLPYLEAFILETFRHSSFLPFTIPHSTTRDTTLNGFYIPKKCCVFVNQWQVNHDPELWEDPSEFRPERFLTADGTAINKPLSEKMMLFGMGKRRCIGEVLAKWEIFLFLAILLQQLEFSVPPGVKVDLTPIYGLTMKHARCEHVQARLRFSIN
Summary of the method: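 Inhibition scored as decrease in fluorescent product versus acetonitrile negative control. Enzyme: insect-cell recombinant human CYP1A2, substrate-specific, cell-free. Reading at 0.5 h; 10 uM duplicate initial screen with positive and negative controls on every plate.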

Measured: AC50

Chain of Tumor necrosis factor (Homo sapiens) (P01375 whole entry, looked up): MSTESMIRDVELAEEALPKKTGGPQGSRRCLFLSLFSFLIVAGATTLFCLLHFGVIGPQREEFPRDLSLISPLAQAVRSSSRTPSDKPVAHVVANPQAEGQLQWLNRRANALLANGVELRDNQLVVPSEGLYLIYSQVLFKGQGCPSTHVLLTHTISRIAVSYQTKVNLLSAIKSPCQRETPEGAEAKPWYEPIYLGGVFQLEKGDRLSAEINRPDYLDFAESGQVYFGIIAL
Chain of E-selectin (Homo sapiens) (P16581 whole entry, looked up): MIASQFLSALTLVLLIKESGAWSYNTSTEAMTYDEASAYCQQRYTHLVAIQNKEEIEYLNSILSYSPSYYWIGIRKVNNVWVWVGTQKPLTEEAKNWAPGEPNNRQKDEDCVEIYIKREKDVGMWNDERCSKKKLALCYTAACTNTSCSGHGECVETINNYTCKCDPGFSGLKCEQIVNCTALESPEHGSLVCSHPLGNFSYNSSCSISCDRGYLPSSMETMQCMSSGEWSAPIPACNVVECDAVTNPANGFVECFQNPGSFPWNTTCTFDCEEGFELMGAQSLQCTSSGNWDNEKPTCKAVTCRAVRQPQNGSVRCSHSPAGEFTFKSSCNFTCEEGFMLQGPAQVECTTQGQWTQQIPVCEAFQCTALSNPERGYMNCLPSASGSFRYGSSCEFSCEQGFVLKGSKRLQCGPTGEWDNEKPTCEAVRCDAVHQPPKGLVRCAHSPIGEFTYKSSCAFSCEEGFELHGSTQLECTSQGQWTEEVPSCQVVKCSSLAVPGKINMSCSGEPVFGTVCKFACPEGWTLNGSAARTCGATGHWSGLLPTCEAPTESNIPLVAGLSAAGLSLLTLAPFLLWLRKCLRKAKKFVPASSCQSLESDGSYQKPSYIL

O=C(O)CCCCC(=O)O
not listed: [14] | [15] | [16] | [17]
inactive: all other assays above

C[C@]12C=CC(=O)C=C1CC[C@@H]1[C@@H]2C(=O)C[C@@]2(C)[C@H]1CC[C@]2(O)C(=O)CO
not listed: [14] | [15] | [16] | [17]
inactive: all other assays above

Cc1ccc2ncccc2c1
not listed: [15] | [16] | [17]
inactive: all other assays above

COc1ccc2c(c1)c(CC(=O)O)c(C)n2C(=O)c1ccc(Cl)cc1
active: [1] 0.148 µM
not listed: [14] | [16] | [17]
inactive: all other assays above

O=c1c(O)c(-c2ccc(O)c(O)c2)oc2cc(O)cc(O)c12
active: [1] 32.8 µM | [6] 36 µM | [10] 13 µM | [12] 28.6 µM | [13] 31 µM
not listed: [14] | [15] | [16] | [17]
inactive: all other assays above

COc1ccc(S(=O)(=O)N2C(=O)[C@@](c3ccccc3OC)(N3C[C@H](O)C[C@H]3C(=O)N(C)C)c3cc(Cl)ccc32)c(OC)c1
active: [2] 32 µM | [4] 16.6 µM | [5] 27 µM | [6] 20 µM | [7] 11.9 µM | [9] 20 µM | [11] 20 µM | [12] 29.4 µM | [13] 29.7 µM
inactive: [1] | [3] | [8] | [14] | [10] | [16]

CC(=O)OC/C=C(\C)CCC=C(C)C
not listed: [14] | [15] | [16] | [17]
inactive: all other assays above

O=C(N[C@@H](Cc1ccccc1)[C@@H](O)C(=O)N1C[C@@H](O)[C@@H](O)C1)c1cc2cc(Cl)ccc2[nH]1
not listed: [15] | [16]
inactive: all other assays above

CCCCCCCCCCCCCO
active: [5] 34.7 µM | [6] 29.8 µM | [8] 31.5 µM | [9] 36.4 µM | [10] 33.2 µM | [11] 38 µM | [13] 37.5 µM
inactive: [1] | [2] | [3] | [4] | [7] | [12]

CCCCCCOCCO
not listed: [14] | [15] | [16] | [17]
inactive: all other assays above

CC1(C)NC(=O)NC1=O
not listed: [14] | [15] | [16] | [17]
inactive: all other assays above

CCCc1cc(=O)[nH]c(=S)[nH]1
not listed: [15] | [16] | [17]
inactive: all other assays above

CC(C)(C)c1cc(O)c(C(C)(C)C)cc1O
active: [1] 9.44 µM | [4] 1.43 µM | [5] 8.05 µM | [6] 11.7 µM | [7] 5.55 µM | [8] 5.94 µM | [9] 7.31 µM | [10] 8.8 µM | [12] 27.8 µM
inactive: [2] | [3] | [11] | [13]

CN1CCN(Cc2cc(-c3ccc4[nH]c(=O)oc4c3)co2)[C@@H](c2ccc(F)cc2)C1
inactive: [1] | [2] | [3] | [4] | [13]
active: [6] 26.8 µM | [7] 17.6 µM | [8] 11.5 µM | [9] 11.2 µM | [10] 28.1 µM | [11] 9.71 µM | [12] 30.7 µM

Source: PubChem BioAssay (EPA / NIEHS)
